Data reported in PubChem BioAssay AID1159580 (chemical genetic matrix, 2015).
Values joined by “and” are separate entries in the source; they are usually repeats but may differ in a detail not shown here. Equal values may be shown once. Among all 5,500 compounds or so, about 2,000 (36%) were called active. Inconclusive results (about 18%) are left out. Cut-off read from the data, not from the text of the source: active = normalized growth mostly below about 0.91 (no sharp cut-off); inconclusive = no clear call, values can overlap the other calls; inactive = mostly above about 0.92. Some of the results follow.

Experiment: chemical genetic growth profiling, strain panel (AID 1159580);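 note: tested at 20 µM; growth read once vehicle control cultures reached saturation at 30 °C; 1 = growth at the plate median or of vehicle wells; lower values mean less growth of the strain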
Settings: S. cerevisiae deletion strains, growth OD

Measured: normalized growth

CN1CCN(CC(=O)N2c3ccccc3C(=O)Nc3cccnc32)CC1
inactive: locus YAL013W, strain DEP1, stronger effect = lower value 1.01 | locus YAL021C, strain ccr4, stronger effect = lower value 0.991 | locus YAL026C, strain drs2, stronger effect = lower value 1.03 | locus YAL030W, strain snc1, stronger effect = lower value 0.999 | locus YAL040C, strain CLN3, stronger effect = lower value 0.963 | locus YBL061C, strain skt5, stronger effect = lower value 1.01 | locus YBR009C, strain hhf1, stronger effect = lower value 0.999 | locus YBR021W, strain FUR4, stronger effect = lower value 1.02 | locus YBR023C, strain chs3, stronger effect = lower value 1.01 | locus YBR171W, strain sec66, stronger effect = lower value 1.02 | locus YBR229C, strain ROT2, stronger effect = lower value 1.01 | locus YBR231C, strain swc5, stronger effect = lower value 1.01 | locus YBR279W, strain paf1, stronger effect = lower value 1.01 | locus YCL011C, strain gbp2, stronger effect = lower value 1.02 | locus YCL016C, strain dcc1, stronger effect = lower value 1 | locus YCL029C, strain bik1, stronger effect = lower value 1.02 | locus YCL061C, strain MRC1 (second series), stronger effect = lower value 0.981 | locus YCL061C, strain MRC1, stronger effect = lower value 1.02 | locus YCL069W, strain vba3, stronger effect = lower value 1.03 | locus YCR088W, strain abp1, stronger effect = lower value 1.01 | locus YDL005C, strain med2, stronger effect = lower value 0.999 | locus YDL035C, strain GPR1, stronger effect = lower value 1.02 | locus YDL040C, strain nat1, stronger effect = lower value 0.992 | locus YDL074C, strain BRE1, stronger effect = lower value 1.05 | locus YDL101C, strain DUN1, stronger effect = lower value 1.02 | locus YDL134C, strain PPH21, stronger effect = lower value 0.991 | locus YDL185W, strain tfp1, stronger effect = lower value 1 | locus YDL192W, strain arf1, stronger effect = lower value 1.01 | locus YDR001C, strain nth1, stronger effect = lower value 1.01 | locus YDR069C, strain doa4, stronger effect = lower value 0.989 | locus YDR101C, strain arx1, stronger effect = lower value 1 | locus YDR137W, strain rgp1, stronger effect = lower value 1.02 | locus YDR150W, strain NUM1, stronger effect = lower value 1.01 and 1 | locus YDR159W, strain sac3, stronger effect = lower value 1.01 | locus YDR162C, strain NBP2, stronger effect = lower value 1.01 | locus YDR195W, strain ref2 0.999 | locus YDR297W, strain sur2, stronger effect = lower value 1.01 | locus YDR318W, strain mcm21, stronger effect = lower value 1.02 | locus YDR334W, strain swr1, stronger effect = lower value 1.04 | locus YDR335W, strain msn5, stronger effect = lower value 1.04 | locus YDR363W, strain ESC2, stronger effect = lower value 1.02 | locus YDR388W, stronger effect = lower value 1.02 | locus YDR392W, strain spt3, stronger effect = lower value 1.01 | locus YDR502C, strain sam2, stronger effect = lower value 1.02 | locus YEL003W, strain gim4, stronger effect = lower value 1.01 | locus YEL037C, strain rad23, stronger effect = lower value 1.01 | locus YEL061C, strain CIN8 (second series), stronger effect = lower value 1.03 | locus YEL061C, strain CIN8, stronger effect = lower value 1.01 | locus YER002W, strain NOP16, stronger effect = lower value 0.986 | locus YER015W, strain faa2, stronger effect = lower value 1.02 | locus YER016W, strain bim1, stronger effect = lower value 0.997 | locus YER110C, stronger effect = lower value 1.02 | locus YER111C, strain swi4, stronger effect = lower value 1.02 | locus YER155C, strain BEM2 (second series), stronger effect = lower value 1.08 | locus YER155C, strain BEM2, stronger effect = lower value 1.01 | locus YER167W, strain BCK2, stronger effect = lower value 1.02 | locus YFR010W, strain ubp6, stronger effect = lower value 1.02 | locus YGL078C, strain dbp3, stronger effect = lower value 1.01 | locus YGL086W, strain mad1, stronger effect = lower value 1.01 | locus YGL167C, strain pmr1, stronger effect = lower value 1.01 | locus YGL173C, strain kem1, stronger effect = lower value 1.06 | locus YGL227W, strain vid30, stronger effect = lower value 1.02 | locus YGL240W, strain doc1, stronger effect = lower value 1.02 | locus YGL248W, strain PDE1, stronger effect = lower value 1.01 | locus YGL253W, strain hxk2, stronger effect = lower value 1.01 | locus YGR078C, strain PAC10, stronger effect = lower value 1.02 | locus YGR135W, strain pre9, stronger effect = lower value 1.01 | locus YGR229C, strain SMI1, stronger effect = lower value 1.01 and 0.968 | locus YGR252W, strain gcn5, stronger effect = lower value 0.995 | locus YHR013C, strain ard1, stronger effect = lower value 1.03 | locus YHR027C, strain rpn1, stronger effect = lower value 1.01 | locus YHR030C, strain SLT2, stronger effect = lower value 1.01 and 0.978 | locus YHR079C, strain IRE1 (second series), stronger effect = lower value 1.02 | locus YHR079C, strain IRE1, stronger effect = lower value 0.986 | locus YHR094C, strain hxt1, stronger effect = lower value 1.02 | locus YHR129C, strain ARP1, stronger effect = lower value 0.995 | locus YHR142W, strain chs7, stronger effect = lower value 1.04 | locus YHR200W, strain rpn10, stronger effect = lower value 1.01 | locus YIL066C, strain RNR3, stronger effect = lower value 1.01 | locus YIL073C, strain SPO22, stronger effect = lower value 1.02 | locus YIL125W, strain kgd1, stronger effect = lower value 1.01 | locus YIR030C, strain dcg1, stronger effect = lower value 1.01 | locus YJL092W, strain hpr5, stronger effect = lower value 1.02 | locus YJL095W, strain BCK1 (second series), stronger effect = lower value 0.991 | locus YJL095W, strain BCK1, stronger effect = lower value 1.04 and 0.99 | locus YJL115W, strain asf1, stronger effect = lower value 1.01 | locus YJL129C, strain trk1, stronger effect = lower value 1.03 | locus YJL134W, strain LCB3, stronger effect = lower value 1.01 | locus YJL154C, strain vps35, stronger effect = lower value 1.01 | locus YJL164C, strain tpk1, stronger effect = lower value 1.01 | locus YJL166W, strain qcr8, stronger effect = lower value 1.03 | locus YJL168C, strain set2, stronger effect = lower value 1.02 | locus YJL187C, strain SWE1 (second series), stronger effect = lower value 1.01 | locus YJR043C, strain POL32, stronger effect = lower value 1.01 | locus YJR066W, strain TOR1, stronger effect = lower value 0.926
